Test [1] deals with XIP peptide (Xip251-270) binding. Briefly: XIP fragment 251-270 binding compounds – biochemical, small-molecule microarray, fluorescence 635/667 nm, 0.1 µg/mL protein, primary screen (AID 1182). Particulars: fluorescent protein binding, 635 nm, higher = more signal, called active from +8 up or from −8 down.
Another test deals with XIP peptide (Xip251-270). The experiment in a line: compounds binding XIP fragment 251-270 – biochemical, small-molecule microarray, fluorescence 635/667 nm, 0.5 µg/mL protein, primary screen (AID 1183). Particulars: fluorescence 635 nm, higher = more signal.
A short description of test [2]: blood-stage malaria parasite viability loss – strain 3D7, DAPI fluorescence, 100 nL, primary screen (AID 1184).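 Further: parasites grown inside human red blood cells in medium with human serum.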 Particulars: P. falciparum 3D7 growth, 3 d, higher = more signal.
The target in test [3] is Homeobox protein Hox-A13 (Mus musculus) (UniProt Q62424). Briefly: disruptors of Hoxa13 oligonucleotide interaction – biochemical, fluorescence polarization, labeled oligonucleotide, primary screen (AID 1185). Particulars: Hoxa13:DNA binding, 15 min, higher = more signal, called active from +8 up or from −8 down. (Fluorescence polarisation rises when a labelled molecule tumbles more slowly, as on binding a larger partner.)
Homeobox protein Hox-A13 (Mus musculus), sequence (Q62424 whole entry, looked up): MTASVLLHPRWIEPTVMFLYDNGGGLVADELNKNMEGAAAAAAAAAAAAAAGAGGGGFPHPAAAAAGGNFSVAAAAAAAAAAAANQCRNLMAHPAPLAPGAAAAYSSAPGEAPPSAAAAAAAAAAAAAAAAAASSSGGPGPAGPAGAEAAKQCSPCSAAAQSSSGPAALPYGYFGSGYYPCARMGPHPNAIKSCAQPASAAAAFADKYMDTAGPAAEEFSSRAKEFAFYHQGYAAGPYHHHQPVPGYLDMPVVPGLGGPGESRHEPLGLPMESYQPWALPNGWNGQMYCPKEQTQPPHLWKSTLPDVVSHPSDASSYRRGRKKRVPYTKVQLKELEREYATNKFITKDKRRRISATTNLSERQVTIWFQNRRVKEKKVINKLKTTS

Test [4] can be described thus: blockers of DNA damage checkpoint Chk1 activation – imaging, HeLa, hydroxyurea, phospho-Chk1 antibody, percent positive cells, primary screen (AID 1186). As to conditions: hydroxyurea-induced phospho-Chk1 immunofluorescence imaging, higher = more signal.
Test [5] can be described thus: blockers of DNA damage checkpoint Chk1 activation – imaging, HeLa, hydroxyurea, phospho-Chk1 nuclear intensity, primary screen (AID 1187). Particulars: hydroxyurea-induced phospho-Chk1 immunofluorescence imaging, higher = more signal.

Calls of active or inactive are those of the source. Unless noted, how the calls were made is not given here.

For `O=C1O[C@H](c2ccccc2)[C@H](c2ccccc2)N2[C@H]1[C@@H](C(=O)NC[C@H](O)c1ccccc1)[C@]1(C(=O)Nc3ccc(C#CCCO)cc31)[C@H]2c1ccc(OCCO)cc1`, the results for the composite z-score (in test [1]; in the test with XIP peptide (Xip251-270)) were 1.14 (inactive) and 0.829, respectively. Moreover, the z-score in test [2] was -0.685; in test [3], -3.46 (inactive); in test [4], -0.434 (inactive); in test [5], -0.821 (inactive).

For the compound `CCCCC=C[C@@H](NC(=O)c1ccc(-c2ccccc2)cc1)c1ccccc1`, the composite z-score in test [1] is -0.464 (inactive); in the test on XIP peptide (Xip251-270) it was -0.102. The z-score in test [2] is 0.067; in test [3], -3.89 (inactive); in test [4] it was -0.85 (inactive); in test [5] it was -1.37 (inactive).

Take `CC(=O)NCCCC[C@@H]1NC(=O)[C@H]2C[C@@H](C(=O)NCCCC[N+](C)(C)C)[C@@H](c3cccc(OCCO)c3)N2C1=O`: the composite z-score in test [1] was 2.02 (inactive); with XIP peptide (Xip251-270), 0.823. Moreover, the z-score in test [2] is -0.207; in test [3], -1.96 (inactive); in test [4] it was 0.0751 (inactive); in test [5] it was 0.341 (inactive).

Take `C=CCC(OC(C)=O)[C@@H]1[C@@H](N(Cc2cc3ccccc3o2)C(=O)c2ccc(C)cc2)c2cc(OCCCO)ccc2N1C(=O)Cc1ccc(OC)cc1` (stereo partly drawn): the composite z-score in test [1] is -0.23 (inactive); in the test with XIP peptide (Xip251-270), 0.0544. In addition, the z-score in test [2] was -0.901; in test [3], -2.07 (inactive); in test [4] it was -0.0554 (inactive); in test [5], -0.601 (inactive).

For `COc1cc2c(cc1OC)CN(C(=O)[C@@H]1[C@H]3C(=O)O[C@H](c4ccccc4)[C@H](c4ccccc4)N3[C@H](c3ccc(OCCO)cc3)[C@@]13C(=O)Nc1ccccc13)CC2`, the results for the composite z-score (in test [1]; in the test with XIP peptide (Xip251-270)) were 0.675 (inactive) and 0.742, respectively. For the same compound, the z-score in test [2] is -1.77; in test [3], -8.07 (active); in test [4] it was -0.118 (inactive); in test [5] it was -0.256 (inactive).

Take `CCCCCCc1nc(C2CC2)cc2c1[Si](C(C)C)(C(C)C)O[C@H]2c1ccccc1`: the composite z-score in test [1] was 0.263 (inactive); with XIP peptide (Xip251-270), 0.421. For the same compound, the z-score in test [2] was -0.358; in test [3], -1.54 (inactive); in test [4], -0.507 (inactive); in test [5], -0.465 (inactive).

`CC(c1ccccc1)C(O)C1C=CC2C(=O)N(c3ccccc3)C(=O)C2N1Nc1ccc([N+](=O)[O-])cc1` (stereo not drawn): the composite z-score in test [1] was 0.725 (inactive); in the test on XIP peptide (Xip251-270), 0.837. In addition, the z-score in test [2] was -0.917; in test [3], -3.22 (inactive); in test [4] it was 0.433 (inactive); in test [5] it was 0.104 (inactive).

As to `C=CCNC(=O)[C@H]1[C@@H]2C(=O)O[C@@H](c3ccccc3)[C@@H](c3ccccc3)N2[C@@H](c2ccc(O)cc2)[C@]12C(=O)N(C(=O)OCCOC)c1ccccc12`, the results for the composite z-score (in test [1]; with XIP peptide (Xip251-270)) were 0.995 (inactive) and 0.742, respectively. Further, the z-score is -1.38 in test [2], -3.73 (inactive) in test [3], 0.175 (inactive) in test [4] and -0.0776 (inactive) in test [5].

`[N-]=[N+]=NCc1ccccc1C[C@@]1(C(=O)N2CCCCC2)N=C(c2ccc(OCCCO)cc2)O[C@@H]1c1ccccc1`: the composite z-score is -0.194 (inactive) in test [1] and 0.434 in the test with XIP peptide (Xip251-270). The z-score in test [2] is -2.38; in test [3], -4.86 (inactive); in test [4], -0.219 (inactive); in test [5], -0.234 (inactive).

Turning to `COc1ccc([Si](C)(C)[C@@H]2[C@@H](CC(=O)N3Cc4ccccc4C[C@H]3CO)O[C@]3(C(=O)N(Cc4cccc(N5C(=O)c6cccc7cccc5c67)c4)c4ccccc43)[C@H]2C)cc1`, the composite z-score in test [1] was 1.26 (inactive); in the test on XIP peptide (Xip251-270), 0.574. Further, the z-score in test [2] is -2.59; in test [3] it was -1.47 (inactive); in test [4], 0.115 (inactive); in test [5], -0.0849 (inactive).

Take `COc1ccc(NC(=O)O[C@H]2[C@H](OC(=O)Nc3ccccc3)[C@@H](OC(=O)Nc3ccccc3)[C@@H](OC)O[C@@H]2CO)cc1`: the composite z-score in test [1] is 0.551 (inactive); with XIP peptide (Xip251-270) it was 0.925. Also, the z-score is -2.47 in test [2], -6.22 (inactive) in test [3], -0.454 (inactive) in test [4] and -0.429 (inactive) in test [5].

With `C[C@@H]1ON(c2ccc(C(=O)OC(C)(C)C)cc2)[C@H](c2ccc(O)cc2)[C@H]1C(=O)N1C(=O)OC[C@H]1Cc1ccccc1`, the composite z-score in test [1] is 0.047 (inactive); with XIP peptide (Xip251-270), 0.599. Besides, the z-score was -0.393 in test [2], -3.64 (inactive) in test [3], -0.0209 (inactive) in test [4] and -0.154 (inactive) in test [5].

In the case of `Cc1cc(C)c(C(O)C2C=CC3C(=O)NC(=O)C3N2Nc2ccc(Cl)cc2Cl)c(C)c1` (stereo not drawn), the composite z-score in test [1] is 0.696 (inactive); in the test on XIP peptide (Xip251-270) it was 0.179. The z-score was 0.17 in test [2], -3.47 (inactive) in test [3], 0.73 (inactive) in test [4] and 0.314 (inactive) in test [5].

Source of the values: PubChem BioAssay.
